In the supplement of paper PMC8728848:
About 410 targets per protein were measured; listed, in parts, are those with the strongest signals and a random draw of the rest.

Tests used:
Test in all cases: glycan array binding signal (z-score within array); higher = stronger binding
Settings in all cases: glycan notation: IUPAC condensed, linker removed
[1] = molecular target: Fuc(a1-2)Gal(b1-3)GalNAc(b1-3)Gal(a1-4)Gal(b1-4)Glc
Procedure, shortened: (§1)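 From the Consortium for Functional Glycomics database, 3228 arrays were curated, keeping only those whose protein sequence was available. Binding is given as a within-array Z-score averaged across arrays sharing a protein sequence and across linkers. Negative Z-scores can be read as non-binding.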

[2] = molecular target: Fuc(a1-2)Gal(b1-4)GlcNAc(b1-2)Man(a1-3)[Fuc(a1-2)Gal(b1-4)GlcNAc(b1-2)Man(a1-6)]Man(b1-4)GlcNAc(b1-4)GlcNAc
Procedure, shortened: as §1

[3] = molecular target: Fuc(a1-2)Gal(b1-4)GlcNAc(b1-3)Gal(b1-4)GlcNAc(b1-2)Man(a1-3)[Fuc(a1-2)Gal(b1-4)GlcNAc(b1-3)Gal(b1-4)GlcNAc(b1-2)Man(a1-6)]Man(b1-4)GlcNAc(b1-4)GlcNAc
Procedure, shortened: as §1

[4] = molecular target: Fuc(a1-2)Gal6S(b1-3)GlcNAc6S
Procedure, shortened: as §1

Fuc(a1-2)[Gal(a1-3)]Gal = molecular target: Fuc(a1-2)[Gal(a1-3)]Gal
Procedure, shortened: as §1

[5] = molecular target: Fuc(a1-2)[Gal(a1-3)]Gal(b1-4)GlcNAc(b1-6)GalNAc
Procedure, shortened: as §1

[6] = molecular target: Fuc(a1-2)[GalNAc(a1-3)]Gal(b1-4)GlcNAc(b1-2)Man
Procedure, shortened: as §1

[7] = molecular target: Fuc(a1-2)[GalNAc(a1-3)]Gal(b1-4)GlcNAc(b1-3)Gal(b1-4)GlcNAc(b1-3)Gal(b1-4)GlcNAc
Procedure, shortened: as §1

[8] = molecular target: Fuc(a1-3)[Gal(b1-4)]GlcNAc(b1-2)Man(a1-3)[Fuc(a1-3)[Gal(b1-4)]GlcNAc(b1-2)Man(a1-6)]Man(b1-4)GlcNAc(b1-4)[Fuc(a1-6)]GlcNAc
Procedure, shortened: as §1

Gal(a1-3)Gal = molecular target: Gal(a1-3)Gal
Procedure, shortened: as §1

[9] = molecular target: Gal(a1-3)Gal(b1-4)GlcNAc(b1-3)GalNAc
Procedure, shortened: as §1

[10] = molecular target: Gal(a1-4)Gal(b1-4)GlcNAc(b1-2)Man(a1-3)[Gal(a1-4)Gal(b1-4)GlcNAc(b1-2)Man(a1-6)]Man(b1-4)GlcNAc(b1-4)GlcNAc
Procedure, shortened: as §1

Gal(b1-2)Gal = molecular target: Gal(b1-2)Gal
Procedure, shortened: as §1

Gal(b1-3)GalNAc(b1-3)Gal = molecular target: Gal(b1-3)GalNAc(b1-3)Gal
Procedure, shortened: as §1

[11] = molecular target: Gal(b1-3)GalNAc(b1-4)[Neu5Ac(a2-3)]Gal(b1-4)Glc
Procedure, shortened: as §1

Gal(b1-4)GlcNAc(b1-2)Man = molecular target: Gal(b1-4)GlcNAc(b1-2)Man
Procedure, shortened: as §1

[12] = molecular target: Gal(b1-4)GlcNAc(b1-2)[Gal(b1-4)GlcNAc(b1-4)]Man(a1-3)[Gal(b1-4)GlcNAc(b1-2)Man(a1-6)]Man(b1-4)GlcNAc(b1-4)GlcNAc
Procedure, shortened: as §1

[13] = molecular target: Gal(b1-4)GlcNAc(b1-3)Gal(b1-4)GlcNAc
Procedure, shortened: as §1

[14] = molecular target: Gal(b1-4)GlcNAc(b1-3)Gal(b1-4)GlcNAc(b1-3)Gal(b1-4)GlcNAc(b1-3)Gal(b1-4)GlcNAc(b1-3)Gal(b1-4)GlcNAc(b1-2)Man(a1-3)[Gal(b1-4)GlcNAc(b1-3)Gal(b1-4)GlcNAc(b1-3)Gal(b1-4)GlcNAc(b1-3)Gal(b1-4)GlcNAc(b1-3)Gal(b1-4)GlcNAc(b1-2)Man(a1-6)]Man(b1-4)GlcNAc(b1-4)GlcNAc
Procedure, shortened: as §1

[15] = molecular target: Gal(b1-4)GlcNAc(b1-3)Gal(b1-4)GlcNAc(b1-3)Gal(b1-4)GlcNAc(b1-3)Gal(b1-4)GlcNAc(b1-3)Gal(b1-4)GlcNAc(b1-2)Man(a1-3)[Gal(b1-4)GlcNAc(b1-3)Gal(b1-4)GlcNAc(b1-3)Gal(b1-4)GlcNAc(b1-3)Gal(b1-4)GlcNAc(b1-3)Gal(b1-4)GlcNAc(b1-2)Man(a1-6)]Man(b1-4)GlcNAc(b1-4)[Fuc(a1-6)]GlcNAc
Procedure, shortened: as §1

Gal3S(b1-3)GalNAc = molecular target: Gal3S(b1-3)GalNAc
Procedure, shortened: as §1

Gal6S(b1-4)GlcNAc6S = molecular target: Gal6S(b1-4)GlcNAc6S
Procedure, shortened: as §1

[16] = molecular target: GalNAc(b1-3)Gal(a1-4)Gal(b1-4)GlcNAc
Procedure, shortened: as §1

GalNAc(b1-3)GlcNAc = molecular target: GalNAc(b1-3)GlcNAc
Procedure, shortened: as §1

GalNAc(b1-4)Gal(b1-4)Glc = molecular target: GalNAc(b1-4)Gal(b1-4)Glc
Procedure, shortened: as §1

[17] = molecular target: GalNAc(b1-4)GlcNAc(b1-3)GalNAc(b1-4)GlcNAc
Procedure, shortened: as §1

GalNAc3S(b1-4)GlcNAc = molecular target: GalNAc3S(b1-4)GlcNAc
Procedure, shortened: as §1

[18] = molecular target: GlcNAc(b1-2)Man(a1-3)[GlcNAc(b1-2)Man(a1-6)]Man(b1-4)GlcNAc(b1-4)[Fuc(a1-6)]GlcNAc
Procedure, shortened: as §1

[19] = molecular target: GlcNAc(b1-2)Man(a1-3)[GlcNAc(b1-4)][GlcNAc(b1-2)Man(a1-6)]Man(b1-4)GlcNAc(b1-4)GlcNAc
Procedure, shortened: as §1

[20] = molecular target: GlcNAc(b1-2)[GlcNAc(b1-6)]Man(a1-6)[GlcNAc(b1-4)][GlcNAc(b1-2)Man(a1-3)]Man(b1-4)GlcNAc(b1-4)GlcNAc
Procedure, shortened: as §1

GlcNAc(b1-3)Gal(b1-4)Glc = molecular target: GlcNAc(b1-3)Gal(b1-4)Glc
Procedure, shortened: as §1

[21] = molecular target: GlcNAc(b1-3)Gal(b1-4)GlcNAc(b1-3)Gal(b1-4)GlcNAc(b1-3)Gal(b1-4)GlcNAc(b1-3)Gal(b1-4)GlcNAc(b1-2)Man(a1-3)[GlcNAc(b1-3)Gal(b1-4)GlcNAc(b1-3)Gal(b1-4)GlcNAc(b1-3)Gal(b1-4)GlcNAc(b1-3)Gal(b1-4)GlcNAc(b1-2)Man(a1-6)]Man(b1-4)GlcNAc(b1-4)[Fuc(a1-6)]GlcNAc
Procedure, shortened: as §1

[22] = molecular target: GlcNAc(b1-3)Gal(b1-4)GlcNAc(b1-3)GalNAc
Procedure, shortened: as §1

[23] = molecular target: GlcNAc(b1-3)Gal(b1-4)GlcNAc(b1-6)[GlcNAc(b1-3)]Gal(b1-4)GlcNAc
Procedure, shortened: as §1

[24] = molecular target: GlcNAc(b1-3)[GlcNAc(b1-4)][GlcNAc(b1-6)]GlcNAc
Procedure, shortened: as §1

[25] = molecular target: GlcNAc(b1-4)GlcNAc(b1-4)GlcNAc(b1-4)GlcNAc(b1-4)GlcNAc
Procedure, shortened: as §1

Kdn(a2-6)Gal(b1-4)GlcNAc = molecular target: Kdn(a2-6)Gal(b1-4)GlcNAc
Procedure, shortened: as §1

[26] = molecular target: Man(a1-2)Man(a1-6)[Man(a1-3)]Man(a1-6)[Man(a1-2)Man(a1-2)Man(a1-3)]Man
Procedure, shortened: as §1

[27] = molecular target: Neu5Ac(a2-3)Gal(b1-4)GlcNAc(b1-2)[Neu5Ac(a2-3)Gal(b1-4)GlcNAc(b1-4)]Man(a1-3)[GlcNAc(b1-4)][Neu5Ac(a2-3)Gal(b1-4)GlcNAc(b1-2)[Neu5Ac(a2-3)Gal(b1-4)GlcNAc(b1-6)]Man(a1-6)]Man(b1-4)GlcNAc(b1-4)GlcNAc
Procedure, shortened: as §1

[28] = molecular target: Neu5Ac(a2-3)Gal(b1-4)[Fuc(a1-3)]GlcNAc(b1-3)Gal(b1-4)[Fuc(a1-3)]GlcNAc(b1-3)Gal(b1-4)[Fuc(a1-3)]GlcNAc
Procedure, shortened: as §1

Neu5Ac(a2-3)GalNAc = molecular target: Neu5Ac(a2-3)GalNAc
Procedure, shortened: as §1

[29] = molecular target: Neu5Ac(a2-6)Gal(b1-4)GlcNAc(b1-2)Man(a1-3)[Gal(b1-4)GlcNAc(b1-2)Man(a1-6)]Man(b1-4)GlcNAc(b1-4)GlcNAc
Procedure, shortened: as §1

[30] = molecular target: Neu5Ac(a2-6)Gal(b1-4)GlcNAc(b1-2)Man(a1-6)Man(b1-4)GlcNAc(b1-4)GlcNAc
Procedure, shortened: as §1

[31] = molecular target: Neu5Ac(a2-6)Gal(b1-4)GlcNAc(b1-3)Gal(b1-4)GlcNAc(b1-6)[Gal(b1-3)]GalNAc
Procedure, shortened: as §1

[32] = molecular target: Neu5Ac(a2-6)Gal(b1-4)GlcNAc(b1-6)[Gal(b1-3)GlcNAc(b1-3)]Gal(b1-4)Glc
Procedure, shortened: as §1

[33] = molecular target: Neu5Ac(a2-6)Gal(b1-4)GlcNAc6S
Procedure, shortened: as §1

[34] = molecular target: Neu5Gc(a2-3)Gal(b1-3)[Fuc(a1-4)]GlcNAc
Procedure, shortened: as §1

B1: pTFF2 (Sus scrofa), P01359 (protein)
chain: KPAACRCSRQDPKNRVNCGFPGITSDQCFTSGCCFDSQVPGVPWCFKPLPAQESEECVMEVSARKNCGYPGISPEDCAARNCCFSDTIPEVPWCFFPMSVEACHY
glycan array binding signal (z-score) [1]: -0.047 | glycan array binding signal (z-score) [2]: 0.121 | glycan array binding signal (z-score) [3]: 0.716 | glycan array binding signal (z-score) [4]: -0.991 | glycan array binding signal (z-score) (Fuc(a1-2)[Gal(a1-3)]Gal): -0.204 | glycan array binding signal (z-score) [5]: -0.303 | glycan array binding signal (z-score) [6]: 0.535 | glycan array binding signal (z-score) [7]: -0.048 | glycan array binding signal (z-score) [8]: -0.109 | glycan array binding signal (z-score) (Gal(a1-3)Gal): -0.276 | glycan array binding signal (z-score) [9]: 0.196 | glycan array binding signal (z-score) [10]: 2.45 | glycan array binding signal (z-score) (Gal(b1-2)Gal): -1.31 | glycan array binding signal (z-score) (Gal(b1-3)GalNAc(b1-3)Gal): 2.98 | glycan array binding signal (z-score) [11]: 2.82 | glycan array binding signal (z-score) (Gal(b1-4)GlcNAc(b1-2)Man): -2.22 | glycan array binding signal (z-score) [12]: -0.702 | glycan array binding signal (z-score) [13]: -0.47 | glycan array binding signal (z-score) [14]: 2.48 | glycan array binding signal (z-score) [15]: 2.62 | glycan array binding signal (z-score) (Gal3S(b1-3)GalNAc): 0.185 | glycan array binding signal (z-score) (Gal6S(b1-4)GlcNAc6S): 0.285 | glycan array binding signal (z-score) [16]: -0.4 | glycan array binding signal (z-score) (GalNAc(b1-3)GlcNAc): 0.736 | glycan array binding signal (z-score) (GalNAc(b1-4)Gal(b1-4)Glc): 4.38 | glycan array binding signal (z-score) [17]: -0.11 | glycan array binding signal (z-score) (GalNAc3S(b1-4)GlcNAc): 2.64 | glycan array binding signal (z-score) [18]: -1.4 | glycan array binding signal (z-score) [19]: 0.002 | glycan array binding signal (z-score) [20]: 0.104 | glycan array binding signal (z-score) (GlcNAc(b1-3)Gal(b1-4)Glc): -0.368 | glycan array binding signal (z-score) [21]: 4.15 | glycan array binding signal (z-score) [22]: 3.21 | glycan array binding signal (z-score) [23]: -0.954 | glycan array binding signal (z-score) [24]: 0.277 | glycan array binding signal (z-score) [25]: -0.168 | glycan array binding signal (z-score) (Kdn(a2-6)Gal(b1-4)GlcNAc): 0.54 | glycan array binding signal (z-score) [26]: 0.712 | glycan array binding signal (z-score) [27]: 6.13 | glycan array binding signal (z-score) [28]: -0.094 | glycan array binding signal (z-score) (Neu5Ac(a2-3)GalNAc): 1.05 | glycan array binding signal (z-score) [29]: 0.708 | glycan array binding signal (z-score) [30]: 2.29 | glycan array binding signal (z-score) [31]: -0.859 | glycan array binding signal (z-score) [32]: -0.007 | glycan array binding signal (z-score) [33]: -1.45 | glycan array binding signal (z-score) [34]: 0.024
